# Laboratory results from PubChem BioAssay (NCATS).
# Where “and” joins values, the source holds several entries; their conditions need not be identical. Equal entries are not always repeated. Results filed as inconclusive are left out. Values without a mark were called inactive. Calls of active or inactive are those of the source. The call rests on the fitted dose curve; in most records, active means well fitted inhibition curve with a large enough effect; inconclusive means small, poorly fitted or top-dose-only effect; inactive means flat fitted curve, though single readings scatter.
# Tests used:
# Assay in all cases: Cytotoxic Profiling of Annotated Libraries Using Quantitative High-Throughput Screening (AID 1296008); further: nearly all actives have a fitted effect of over 60% in size
# Details in all cases: Five cell lines viability, CellTiter-Glo ATP luminescence, 48-72 h; max response: active compounds read low
# [1] = tested on: CRL-7250
# In short: (§1)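 Compounds were pin-transferred onto cells and incubated 48 or 72 hr at 37 degree Celsius, 95% humidity. CellTiter-Glo was added, plates sat 10 min at room temperature, then ATP-coupled luminescence was imaged as the viability read-out.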
# [2] = tested on: HEK293
# In short: as §1
# [3] = tested on: HaCat
# In short: as §1
# [4] = tested on: KB-3-1
# In short: as §1
# On the % scale 0 is the no-effect control and ±100 the full control effect; potency means the concentration at half of the fitted maximal effect.
structure (smiles),measurement,setting,value
CN1C(CSCC(F)(F)F)Nc2cc(Cl)c(S(N)(=O)=O)cc2S1(=O)=O (centres undefined),max response,[1],-17.8%
same,max response,[2],1.71%
same,max response,[3],4.02%
same,max response,[4],38.2%
CN1CCN(N)CC1,max response,[1],-18.2%
same,outcome,[2],inactive
same,max response,[3],1.4%
Cc1nc2n(c(=O)c1CCN1CCC(C(=O)c3ccc(F)cc3)CC1)CCS2,Potency,[1],9.44 µM (active)
same,Potency,[2],8.41 µM (active)
same,max response,[3],1.44%
CCO[C@H](Cc1ccc(OCCc2ccc(OS(C)(=O)=O)cc2)cc1)C(=O)O,max response,[1],-4.09%
same,max response,[2],-6.35%
same,outcome,[3],inactive
same,max response,[4],-10.5%
CC(C)C(=O)Nc1cccc(C(F)(F)F)c1,max response,[1],3.59%
same,max response,[2],3.73%
same,outcome,[3],inactive
COc1cc(NS(=O)(=O)c2ccc(N)cc2)nc(C)n1,max response,[1],-6.73%
same,outcome,[2],inactive
same,max response,[3],-7.5%
COC(=O)c1ccc(NC(C)=O)cc1OC,max response,[1],-0.178%
same,max response,[2],-0.683%
same,max response,[3],-9.21%
Nc1c(I)cc(I)c(C(=O)N(CCC(=O)O)c2ccccc2)c1I,max response,[1],1.19%
same,max response,[2],-0.316%
same,outcome,[3],inactive
COc1cc(S(N)(=O)=O)cc(C(=O)O)c1OC,max response,[1],3.62%
same,max response,[2],-2.74%
same,max response,[3],2%
CCN(CC)CC(=O)OCC(=O)[C@@]1(O)CC[C@H]2[C@@H]3CCC4=CC(=O)CC[C@]4(C)[C@H]3[C@@H](O)C[C@@]21C,outcome,[1],inactive
same,max response,[2],0.946%
same,outcome,[3],inactive
CC(=O)[C@H]1CC[C@H]2[C@@H]3C=CC4=CC(=O)CC[C@@]4(C)[C@@H]3CC[C@]12C,max response,[1],-2.73% and 1.98%
same,max response,[2],-2.74%
same,max response,[3],-26.7%
same,outcome,[3],inactive
CC(C)CCCC(C)NCCC(C)C (centres undefined),max response,[1],-5.37%
same,max response,[2],-7.84%
same,max response,[3],3.37%
O=c1[nH]c(=O)n([C@H]2O[C@H](CO)[C@@H](O)[C@@H]2O)cc1/C=C\Br,max response,[1],-8.24%
same,outcome,[2],inactive
same,max response,[3],4.03%
Nc1ccc([N+](=O)[O-])c(C(F)(F)F)c1,max response,[1],1.39%
same,max response,[2],4.93%
same,outcome,[3],inactive
CC(=O)O[C@H]1CC[C@@]2(C)C(=CC[C@@H]3[C@@H]2CC[C@]2(C)C(C(C)=O)=CC[C@@H]32)C1,max response,[1],-17.3%
same,max response,[2],-0.38%
same,max response,[3],-12.2%
CC(=O)N[C@@H](CCC(N)=O)C(=O)O,max response,[1],-5.46%
same,outcome,[2],inactive
same,outcome,[3],inactive
same,max response,[4],-6.88%
CCC1=C[C@@H]2CN(C1)Cc1c([nH]c3ccccc13)[C@@](C(=O)OC)(c1cc3c(cc1OC)N(C)[C@H]1[C@@](O)(C(=O)OC)[C@H](OC(C)=O)[C@]4(CC)C=CCN5CC[C@]31[C@@H]54)C2,Potency,[1],0.0422 µM (active)
same,Potency,[2],0.0084 µM (active)
same,outcome,[3],inactive
CCOC(=O)c1ccc(O)c(O)c1,max response,[1],2.32%
same,outcome,[2],inactive
same,max response,[3],-0.432%
Cc1ccc(C(=O)Oc2ccc(C(O)CNC(C)(C)C)cc2OC(=O)c2ccc(C)cc2)cc1 (centres undefined),max response,[1],-6.97%
same,max response,[2],1.15%
same,outcome,[3],inactive
Cc1ccc2ccc(Cl)cc2n1,outcome,[1],inactive
same,outcome,[2],inactive
same,outcome,[3],inactive
CCc1cccc2c(CCO)c[nH]c12,max response,[1],-8.62%
same,max response,[2],-6.21%
same,max response,[3],2.18%
CCOCCn1c(C2CCN(CCc3ccc(C(C)(C)C(=O)O)cc3)CC2)nc2ccccc21,max response,[1],-0.215%
same,max response,[2],-1.51%
same,outcome,[3],inactive
CC(=O)OC[C@H]1O[C@@H](OC(C)=O)[C@H](OC(C)=O)[C@@H]1OC(C)=O,max response,[1],-4.36%
same,max response,[2],1.73%
same,max response,[3],2.57%
Cc1ccc(/C=N/n2c(-c3ccccc3)csc2=S)cc1,max response,[1],-8.42%
same,max response,[2],1.19%
same,outcome,[3],inactive
same,max response,[4],-9.01%
CCOC(=O)c1ccc(OCCN2C[C@H](O)[C@@H](O)[C@H](O)[C@H]2CO)cc1,max response,[1],-7.54%
same,max response,[2],-10.3%
same,max response,[3],-6.67%
same,outcome,[4],inactive
CO[C@@]1(NC(=O)CSC[C@@H](N)C(=O)O)C(=O)N2C(C(=O)O)=C(CSc3nnnn3C)CS[C@@H]21,max response,[1],1.25%
same,outcome,[2],inactive
same,outcome,[3],inactive
same,max response,[4],-3.72%
CCCCCC[C@@H](CCC)C(=O)O,max response,[1],-4.37%
same,outcome,[2],inactive
same,outcome,[3],inactive
same,max response,[4],-12.3%
O=C(O)c1ccccc1S,max response,[1],-0.928%
same,max response,[2],0.0683%
same,max response,[3],1.95%
same,max response,[4],-5.69%
Cc1nc([N+](=O)[O-])cn1-c1ccc([N+](=O)[O-])cc1,max response,[1],1.02%
same,max response,[2],0.842%
same,outcome,[3],inactive
same,max response,[4],5.55%
O=P(O)(O)OCC(O)CO (centres undefined),max response,[1],-2.69%
same,max response,[2],-2.36%
same,max response,[3],0.361%
same,max response,[4],-6.39%
CC(=O)Nc1c(I)c(NC(C)=O)c(I)c(C(=O)O)c1I,max response,[1],2.5%
same,max response,[2],2.17%
same,outcome,[3],inactive
same,max response,[4],-3.56%
CCCCC(CC)COC(=O)c1ccccc1C(=O)O (centres undefined),max response,[1],-9.5%
same,outcome,[2],inactive
same,max response,[3],-1.62%
same,max response,[4],-15.1%
